The supplement of paper PMC9844399
Counter-ions that a name gives are not always drawn.

Test system: HeLa
Experiment: nuclear count per well, robust Z-score vs DMSO; higher = more cells (less toxicity)
Settings: 10 µM; 6 h
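Note: Hoechst-stained nuclei counted by automated confocal imaging of four fields per well in 384-well plates, with the robust Z-score based on the per-plate DMSO median and robust SD.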

**Q.** With `O=C1CN(/N=C/c2ccc(-c3ccc([N+](=O)[O-])cc3)o2)C(=O)N1` [Dantrolene sodium salt] as the compound, how does the “nuclear count per well” value read?
**A.** 0.134

**Q.** For `CN1CCCCC1CCN1c2ccccc2Sc2ccc([S+](C)[O-])cc21` (stereo not given) [Mesoridazine benzenesulfonate], which “nuclear count per well” value is on record?
**A.** 0.23

**Q.** For `O=C(NCCCNc1nc(Nc2cccc(CN3CCOCC3)c2)ncc1C1CC1)C1CCC1`, which “nuclear count per well” value is on record?
**A.** -2.72

**Q.** For `NCC[C@H](O)C(=O)N[C@@H]1C[C@H](N)[C@@H](O[C@H]2O[C@H](CN)[C@@H](O)[C@H](O)[C@H]2O)[C@H](O)[C@H]1O[C@H]1O[C@H](CO)[C@@H](O)[C@H](N)[C@H]1O` [Amikacin Disulfate], which “nuclear count per well” value is on record?
**A.** -0.373

**Q.** With `O=C(O)c1cc(-c2ccccc2)nc2ccccc12` [Cincophen] as the compound, how does the “nuclear count per well” value read?
**A.** 0.414

**Q.** For `CCOC(=O)[C@H](CCc1ccccc1)N[C@H]1CCc2ccccc2N(CC(=O)O)C1=O`, which “nuclear count per well” value is on record?
**A.** -0.363

**Q.** With `CC(C)(Oc1ccc(CCNC(=O)c2ccc(Cl)cc2)cc1)C(=O)O` [bezafibrate] as the compound, how does the “nuclear count per well” value read?
**A.** -0.397

**Q.** Which “nuclear count per well” value does the source give for `CC(C)n1nc(-c2cc3cc(O)ccc3[nH]2)c2c(N)ncnc21` [PP242 hydrate] here?
**A.** -1.07

**Q.** `Cc1nc2n(c(=O)c1CCN1CCC(c3noc4cc(F)ccc34)CC1)CCCC2O` (stereo not given) [Paliperidone] was tested. Which “nuclear count per well” value did it give?
**A.** 0.57

**Q.** Which “nuclear count per well” value does the source give for `C[C@H]1O[C@@H](O[C@H]2[C@@H](O)C[C@H](O[C@H]3[C@@H](O)C[C@H](O[C@H]4CC[C@@]5(C)[C@H](CC[C@@H]6[C@@H]5C[C@@H](O)[C@]5(C)[C@@H](C7=CC(=O)OC7)CC[C@]65O)C4)O[C@@H]3C)O[C@@H]2C)C[C@H](O)[C@@H]1O` [Digoxin] here?
**A.** -2.03

**Q.** With `Nc1nc(F)nc2c1ncn2[C@@H]1O[C@H](COP(=O)(O)O)[C@@H](O)[C@@H]1O` [Fludarabine Phosphate] as the compound, how does the “nuclear count per well” value read?
**A.** -0.316

**Q.** For `CC(C)(S)[C@@H](N)C(=O)O` [Penicillamine (D-Penicillamine)], which “nuclear count per well” value is on record?
**A.** 0.74

**Q.** How did the “nuclear count per well” value turn out when `S=c1[nH]cnc2nc[nH]c12` [Mercaptopurine hydrate] was run?
**A.** -0.994

**Q.** How did the “nuclear count per well” value turn out when `CC(C)OC(=O)CCC/C=C\C[C@@H]1[C@@H](/C=C/[C@@H](O)COc2cccc(C(F)(F)F)c2)[C@H](O)C[C@@H]1O` [Travoprost] was run?
**A.** -0.812

**Q.** `O=C(c1ccc(OCCN2CCCCC2)cc1)c1c(-c2ccc(O)cc2)sc2cc(O)ccc12` [Raloxifene hydrochloride] was tested. Which “nuclear count per well” value did it give?
**A.** 1.29

**Q.** For `C=C1O[C@@](CO)(n2cnc3c(N)ncnc32)[C@H](O)[C@@H]1O` [Decoyinine], which “nuclear count per well” value is on record?
**A.** -0.362

**Q.** `CCCCC[C@H](O)/C=C/[C@@H]1[C@@H](C/C=C\CCCC(=O)O)[C@@H](O)C[C@@H]1O` [9a,11b-Prostaglandin F2] was tested. Which “nuclear count per well” value did it give?
**A.** -0.0749

**Q.** With `C=C[C@@]1(C)CC(=O)[C@]2(O)[C@@]3(C)[C@@H](O)CCC(C)(C)[C@@H]3[C@H](O)[C@H](OC(C)=O)[C@@]2(C)O1` [Forskolin] as the compound, how does the “nuclear count per well” value read?
**A.** 0.519

**Q.** How did the “nuclear count per well” value turn out when `CCCCC[C@H](O)/C=C/[C@@H]1[C@@H](CC(=O)CCCCC(=O)O)[C@@H](O)C[C@H]1O` [6-Keto-prostaglandin F1a] was run?
**A.** -0.959

**Q.** With `CC(C)OC(=O)CCC/C=C\C[C@@H]1[C@@H](CC[C@@H](O)CCc2ccccc2)[C@H](O)C[C@@H]1O` [Latanoprost] as the compound, how does the “nuclear count per well” value read?
**A.** 0.224

**Q.** With `CO[C@H]1/C=C/O[C@@]2(C)Oc3c(C)c(O)c4c(c3C2=O)C2=NC3(CCN(CC(C)C)CC3)NC2=C(NC(=O)/C(C)=C\C=C\[C@H](C)[C@H](O)[C@@H](C)[C@@H](O)[C@@H](C)[C@H](OC(C)=O)[C@@H]1C)C4=O` [Rifabutin] as the compound, how does the “nuclear count per well” value read?
**A.** 0.397

**Q.** `Oc1cccc(-c2nc(N3CCOCC3)c3oc4ncccc4c3n2)c1` was tested. Which “nuclear count per well” value did it give?
**A.** 1.28

**Q.** For `CN(N=O)C(=O)N[C@@H](C=O)[C@@H](O)[C@H](O)[C@H](O)CO` [Streptozocin], which “nuclear count per well” value is on record?
**A.** 0.59

**Q.** How did the “nuclear count per well” value turn out when `CC[C@@H]1C(=O)OC[C@@H]1Cc1cncn1C` was run?
**A.** 0.99

**Q.** For `CCCOc1ccccc1-c1nc2[nH]nnc2c(=O)[nH]1` [Zaprinast], which “nuclear count per well” value is on record?
**A.** 0.648

**Q.** Which “nuclear count per well” value does the source give for `Nc1ccc(S(=O)(=O)c2ccc(N)cc2)cc1` [Dapsone] here?
**A.** 1.25

**Q.** Which “nuclear count per well” value does the source give for `CCCCCCCCCCCCCCCC(=O)N[C@H](CN1CCOCC1)[C@H](O)c1ccccc1` (racemic) here?
**A.** 0.169

**Q.** Which “nuclear count per well” value does the source give for `O=C1CCc2cc(OCCCCc3nnnn3C3CCCCC3)ccc2N1` [Cilostazol] here?
**A.** 0.162

**Q.** For `COc1ccc(-c2ccc3cc(C(=O)O)ccc3c2)cc1C12CC3CC(CC(C3)C1)C2` [Adapalene], which “nuclear count per well” value is on record?
**A.** 0.562

**Q.** `Cc1cn([C@H]2C=C[C@@H](CO)O2)c(=O)[nH]c1=O` [Stavudine] was tested. Which “nuclear count per well” value did it give?
**A.** 0.691
